What was measured:
Experiment in all cases: DAPPL (digital affinity profiling via proximity ligation, sequencing); 10 mM Tris-HCl pH 7.5, 50 mM NaCl, 1 mM DTT, 4% glycerol, room temperature, 30 min; GST-TFs on glutathione beads, 16-mer random dsDNA library, 0.1% formaldehyde crosslink after washing; high values mean tight binding
FEV = target: T1, FEV (Homo sapiens, UniProt Q99581 1-238); conditions: protein: recombinant; tags: N-terminal GST; dsDNA, one strand shown
T1 sequence: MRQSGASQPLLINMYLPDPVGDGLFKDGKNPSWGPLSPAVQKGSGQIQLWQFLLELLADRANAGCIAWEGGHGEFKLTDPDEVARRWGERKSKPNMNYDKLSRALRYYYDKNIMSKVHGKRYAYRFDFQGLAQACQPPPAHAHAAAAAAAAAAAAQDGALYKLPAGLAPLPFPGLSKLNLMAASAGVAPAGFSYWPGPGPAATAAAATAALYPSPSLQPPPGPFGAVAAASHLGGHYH
In short: (§1)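 Yeast served to express human transcription factors as GST fusions, which were then captured on glutathione beads and labelled with DNA barcodes. Pooled with a tag-only sample, they were incubated with 200 nmole of a 16-mer random double-stranded DNA library for 30 min at room temperature in Tris/NaCl/DTT/glycerol buffer, washed, crosslinked with 0.1% formaldehyde, ligated by proximity, amplified by PCR and sequenced. Dividing each hexamer's read frequency for a factor by its frequency for the tag-only sample gives the binding signal.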

ETV5 = ETV5 (Homo sapiens, UniProt P41161 1-510); conditions: protein: recombinant; tags: N-terminal GST; dsDNA, one strand shown
Chain of ETV5 (P41161 whole entry): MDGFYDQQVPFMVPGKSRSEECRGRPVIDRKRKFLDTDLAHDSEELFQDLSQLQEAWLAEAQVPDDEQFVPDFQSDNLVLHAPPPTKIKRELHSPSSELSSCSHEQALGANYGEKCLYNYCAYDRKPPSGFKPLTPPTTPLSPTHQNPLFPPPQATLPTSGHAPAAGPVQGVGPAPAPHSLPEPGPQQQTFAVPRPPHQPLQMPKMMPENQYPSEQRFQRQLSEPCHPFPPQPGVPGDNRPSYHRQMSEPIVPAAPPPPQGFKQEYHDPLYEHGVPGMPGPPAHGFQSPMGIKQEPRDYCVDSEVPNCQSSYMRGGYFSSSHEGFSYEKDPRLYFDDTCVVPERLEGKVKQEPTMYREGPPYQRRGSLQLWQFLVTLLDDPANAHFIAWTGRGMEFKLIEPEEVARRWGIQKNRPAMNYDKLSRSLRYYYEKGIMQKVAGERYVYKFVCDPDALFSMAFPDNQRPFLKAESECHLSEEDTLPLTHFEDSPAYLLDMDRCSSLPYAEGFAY
In short: as §1

HSF1 = HSF1 (Homo sapiens, UniProt Q00613 1-529); conditions: protein: recombinant; tags: N-terminal GST; chain copies: 3; dsDNA, one strand shown
Chain of HSF1 (Q00613 whole entry): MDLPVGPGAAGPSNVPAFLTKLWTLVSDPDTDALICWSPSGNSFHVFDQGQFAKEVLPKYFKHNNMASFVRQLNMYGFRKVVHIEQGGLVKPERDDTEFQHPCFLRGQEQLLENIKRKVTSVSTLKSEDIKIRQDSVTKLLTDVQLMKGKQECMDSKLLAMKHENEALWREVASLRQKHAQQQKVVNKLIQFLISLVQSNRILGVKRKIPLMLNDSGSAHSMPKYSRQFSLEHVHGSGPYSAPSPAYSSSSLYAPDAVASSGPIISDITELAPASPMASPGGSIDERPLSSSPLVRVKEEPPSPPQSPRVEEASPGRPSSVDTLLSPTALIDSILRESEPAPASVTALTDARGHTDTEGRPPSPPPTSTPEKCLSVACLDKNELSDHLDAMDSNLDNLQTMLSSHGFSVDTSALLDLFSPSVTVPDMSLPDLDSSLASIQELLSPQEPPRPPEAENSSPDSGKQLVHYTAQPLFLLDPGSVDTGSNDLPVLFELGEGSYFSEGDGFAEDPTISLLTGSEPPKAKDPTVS
In short: as §1

SPIC = target: T2, SPIC (Homo sapiens, UniProt Q8N5J4 1-248); conditions: protein: recombinant; tags: N-terminal GST; dsDNA, one strand shown
T2 sequence: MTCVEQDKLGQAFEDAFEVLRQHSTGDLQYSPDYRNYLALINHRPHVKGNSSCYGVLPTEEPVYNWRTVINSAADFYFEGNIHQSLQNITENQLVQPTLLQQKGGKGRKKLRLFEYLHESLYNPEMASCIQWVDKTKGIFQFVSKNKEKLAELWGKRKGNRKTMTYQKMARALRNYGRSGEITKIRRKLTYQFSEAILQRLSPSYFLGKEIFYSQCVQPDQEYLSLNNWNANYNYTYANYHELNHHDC
In short: as §1

ELF4 = ELF4 (Homo sapiens, UniProt Q99607 1-663); conditions: protein: recombinant; tags: N-terminal GST; dsDNA, one strand shown
Chain of ELF4 (Q99607 whole entry): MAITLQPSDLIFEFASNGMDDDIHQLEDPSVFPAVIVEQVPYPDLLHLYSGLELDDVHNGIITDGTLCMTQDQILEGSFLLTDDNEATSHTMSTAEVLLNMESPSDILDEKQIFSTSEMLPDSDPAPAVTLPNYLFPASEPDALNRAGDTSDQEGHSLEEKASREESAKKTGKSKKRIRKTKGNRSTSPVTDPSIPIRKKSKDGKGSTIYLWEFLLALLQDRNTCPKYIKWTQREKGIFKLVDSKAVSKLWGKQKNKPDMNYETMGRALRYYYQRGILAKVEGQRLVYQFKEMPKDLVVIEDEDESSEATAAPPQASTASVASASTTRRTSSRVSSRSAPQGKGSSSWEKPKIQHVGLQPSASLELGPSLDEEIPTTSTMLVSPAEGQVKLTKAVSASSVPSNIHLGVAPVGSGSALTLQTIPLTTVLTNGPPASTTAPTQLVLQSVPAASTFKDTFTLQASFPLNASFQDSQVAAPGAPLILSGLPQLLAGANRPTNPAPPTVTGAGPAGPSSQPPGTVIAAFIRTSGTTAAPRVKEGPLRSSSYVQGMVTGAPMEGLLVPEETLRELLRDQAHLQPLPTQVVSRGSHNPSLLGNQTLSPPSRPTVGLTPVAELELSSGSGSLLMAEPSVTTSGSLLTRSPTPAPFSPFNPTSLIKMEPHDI
In short: as §1

ELK4 = target: T3, ELK4 (Homo sapiens, UniProt P28324-2 1-405); conditions: protein: recombinant; tags: N-terminal GST; dsDNA, one strand shown
T3 sequence: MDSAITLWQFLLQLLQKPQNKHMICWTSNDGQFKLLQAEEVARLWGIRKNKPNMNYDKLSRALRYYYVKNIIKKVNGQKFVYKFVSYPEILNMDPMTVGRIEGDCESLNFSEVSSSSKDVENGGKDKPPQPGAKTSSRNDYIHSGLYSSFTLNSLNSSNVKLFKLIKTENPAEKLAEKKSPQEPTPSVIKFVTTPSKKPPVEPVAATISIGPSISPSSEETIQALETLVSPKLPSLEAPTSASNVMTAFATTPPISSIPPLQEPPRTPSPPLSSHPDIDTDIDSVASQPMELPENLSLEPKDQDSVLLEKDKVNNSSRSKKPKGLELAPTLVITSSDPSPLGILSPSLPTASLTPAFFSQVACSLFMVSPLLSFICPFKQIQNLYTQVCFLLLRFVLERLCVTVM
In short: as §1

ETV2 = target: T4, ETV2 (Homo sapiens, UniProt O00321 1-342); conditions: protein: recombinant; tags: N-terminal GST; dsDNA, one strand shown
T4 sequence: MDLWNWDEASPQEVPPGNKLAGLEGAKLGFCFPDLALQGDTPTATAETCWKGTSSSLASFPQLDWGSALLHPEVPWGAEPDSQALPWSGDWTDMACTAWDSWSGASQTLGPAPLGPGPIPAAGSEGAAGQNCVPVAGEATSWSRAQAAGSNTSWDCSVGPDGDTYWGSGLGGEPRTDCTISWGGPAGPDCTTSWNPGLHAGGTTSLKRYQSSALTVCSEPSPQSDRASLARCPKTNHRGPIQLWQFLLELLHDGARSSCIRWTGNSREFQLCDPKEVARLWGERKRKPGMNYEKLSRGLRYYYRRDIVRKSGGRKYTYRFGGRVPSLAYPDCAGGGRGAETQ
In short: as §1

ELF3 = target: T5, ELF3 (Homo sapiens, UniProt P78545 1-371); conditions: protein: recombinant; tags: N-terminal GST; dsDNA, one strand shown
T5 sequence: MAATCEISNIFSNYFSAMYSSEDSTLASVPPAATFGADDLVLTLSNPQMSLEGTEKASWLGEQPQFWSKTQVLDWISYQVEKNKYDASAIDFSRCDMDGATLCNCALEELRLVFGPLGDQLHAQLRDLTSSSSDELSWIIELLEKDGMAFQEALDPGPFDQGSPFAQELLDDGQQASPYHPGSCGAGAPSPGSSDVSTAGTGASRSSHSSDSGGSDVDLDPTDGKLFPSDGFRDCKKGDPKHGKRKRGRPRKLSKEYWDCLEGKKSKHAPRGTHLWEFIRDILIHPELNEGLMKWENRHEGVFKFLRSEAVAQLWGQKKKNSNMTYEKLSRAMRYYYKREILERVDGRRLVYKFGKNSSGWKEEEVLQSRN
In short: as §1

CRX = CRX (Homo sapiens, UniProt O43186 1-299); conditions: protein: recombinant; tags: N-terminal GST; dsDNA, one strand shown
Chain of CRX (O43186 whole entry): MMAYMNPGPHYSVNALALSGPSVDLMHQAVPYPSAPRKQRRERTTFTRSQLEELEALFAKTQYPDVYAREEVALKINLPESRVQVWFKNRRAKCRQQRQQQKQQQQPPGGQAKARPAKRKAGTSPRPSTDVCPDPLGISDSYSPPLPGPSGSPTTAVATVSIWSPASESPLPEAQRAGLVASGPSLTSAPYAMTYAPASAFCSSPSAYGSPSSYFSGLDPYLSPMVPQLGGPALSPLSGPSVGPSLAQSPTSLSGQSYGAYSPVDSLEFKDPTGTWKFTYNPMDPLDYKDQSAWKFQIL
In short: as §1

ETV1 = ETV1 (Homo sapiens, UniProt P50549 1-477); conditions: protein: recombinant; tags: N-terminal GST; dsDNA, one strand shown
Chain of ETV1 (P50549 whole entry): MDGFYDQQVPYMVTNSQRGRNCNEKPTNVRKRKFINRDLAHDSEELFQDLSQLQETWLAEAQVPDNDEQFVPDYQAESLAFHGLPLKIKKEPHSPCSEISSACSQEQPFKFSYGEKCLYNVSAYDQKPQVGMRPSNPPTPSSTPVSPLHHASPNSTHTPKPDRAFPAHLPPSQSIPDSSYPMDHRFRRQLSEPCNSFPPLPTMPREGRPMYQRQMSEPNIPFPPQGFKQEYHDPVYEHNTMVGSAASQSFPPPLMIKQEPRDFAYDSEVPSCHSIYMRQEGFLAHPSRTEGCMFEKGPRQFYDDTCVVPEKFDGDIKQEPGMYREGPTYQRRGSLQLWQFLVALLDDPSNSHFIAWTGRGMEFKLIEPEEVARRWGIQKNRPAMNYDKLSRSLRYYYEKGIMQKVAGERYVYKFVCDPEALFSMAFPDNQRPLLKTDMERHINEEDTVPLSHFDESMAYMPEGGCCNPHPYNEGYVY
In short: as §1

ERF = target: T6, ERF (Homo sapiens, UniProt P50548 1-548); conditions: protein: recombinant; tags: N-terminal GST; dsDNA, one strand shown
T6 sequence: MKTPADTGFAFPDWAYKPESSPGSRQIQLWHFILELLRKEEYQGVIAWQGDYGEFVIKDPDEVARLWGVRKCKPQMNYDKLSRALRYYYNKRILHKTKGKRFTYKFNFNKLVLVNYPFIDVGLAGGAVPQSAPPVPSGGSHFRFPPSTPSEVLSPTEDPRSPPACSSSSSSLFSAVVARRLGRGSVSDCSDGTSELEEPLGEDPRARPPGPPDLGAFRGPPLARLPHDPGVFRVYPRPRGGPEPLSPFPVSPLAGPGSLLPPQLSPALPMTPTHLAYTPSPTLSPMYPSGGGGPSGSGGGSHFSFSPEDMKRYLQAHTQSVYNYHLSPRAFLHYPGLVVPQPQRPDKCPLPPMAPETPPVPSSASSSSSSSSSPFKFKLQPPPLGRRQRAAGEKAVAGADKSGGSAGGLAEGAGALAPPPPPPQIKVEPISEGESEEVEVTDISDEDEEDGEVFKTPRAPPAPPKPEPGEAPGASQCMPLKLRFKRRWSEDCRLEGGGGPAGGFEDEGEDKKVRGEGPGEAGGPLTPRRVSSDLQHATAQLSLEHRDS
In short: as §1

ETV3L = target: T7, ETV3L (Homo sapiens, UniProt Q6ZN32 1-361); conditions: protein: recombinant; tags: N-terminal GST; dsDNA, one strand shown
T7 sequence: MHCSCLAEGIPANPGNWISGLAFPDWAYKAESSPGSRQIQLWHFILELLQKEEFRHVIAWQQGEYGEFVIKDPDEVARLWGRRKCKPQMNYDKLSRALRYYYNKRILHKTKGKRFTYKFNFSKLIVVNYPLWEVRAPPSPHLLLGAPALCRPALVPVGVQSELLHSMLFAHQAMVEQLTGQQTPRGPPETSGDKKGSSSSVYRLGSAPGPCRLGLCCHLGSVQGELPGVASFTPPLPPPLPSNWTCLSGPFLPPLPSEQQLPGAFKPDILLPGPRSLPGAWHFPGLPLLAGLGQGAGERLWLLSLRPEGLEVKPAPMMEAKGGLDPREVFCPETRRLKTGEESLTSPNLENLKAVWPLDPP
In short: as §1

ETS2 = target: T8, ETS2 (Homo sapiens, UniProt P15036 1-469); conditions: protein: recombinant; tags: N-terminal GST; dsDNA, one strand shown
T8 sequence: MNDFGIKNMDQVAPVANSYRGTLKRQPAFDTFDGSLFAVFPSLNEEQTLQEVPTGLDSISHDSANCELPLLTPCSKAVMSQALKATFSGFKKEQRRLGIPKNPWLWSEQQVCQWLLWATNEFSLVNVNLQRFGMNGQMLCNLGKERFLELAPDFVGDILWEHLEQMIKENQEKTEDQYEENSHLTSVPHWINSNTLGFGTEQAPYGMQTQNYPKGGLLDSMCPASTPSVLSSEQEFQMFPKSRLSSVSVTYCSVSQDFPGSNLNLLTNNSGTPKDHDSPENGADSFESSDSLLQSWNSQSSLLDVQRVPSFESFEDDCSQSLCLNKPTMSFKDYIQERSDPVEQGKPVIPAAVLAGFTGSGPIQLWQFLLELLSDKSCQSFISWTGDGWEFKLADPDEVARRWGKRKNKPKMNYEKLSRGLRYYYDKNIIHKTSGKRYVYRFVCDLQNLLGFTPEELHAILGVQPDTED
In short: as §1

SPDEF = target: T9, SPDEF (Homo sapiens, UniProt O95238 1-335); conditions: protein: recombinant; tags: N-terminal GST; dsDNA, one strand shown
T9 sequence: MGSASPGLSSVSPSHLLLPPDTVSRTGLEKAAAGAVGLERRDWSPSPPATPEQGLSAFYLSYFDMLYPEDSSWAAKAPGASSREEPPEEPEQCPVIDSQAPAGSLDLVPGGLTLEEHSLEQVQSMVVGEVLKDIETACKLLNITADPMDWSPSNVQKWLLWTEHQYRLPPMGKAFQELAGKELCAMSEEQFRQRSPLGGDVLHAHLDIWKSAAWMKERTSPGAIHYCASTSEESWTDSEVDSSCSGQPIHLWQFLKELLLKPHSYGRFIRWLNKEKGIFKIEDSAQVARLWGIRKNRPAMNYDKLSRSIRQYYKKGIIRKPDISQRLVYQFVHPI
In short: as §1

ETV7 = target: T10, ETV7 (Homo sapiens, UniProt Q9Y603 1-341); conditions: protein: recombinant; tags: N-terminal GST; dsDNA, one strand shown
T10 sequence: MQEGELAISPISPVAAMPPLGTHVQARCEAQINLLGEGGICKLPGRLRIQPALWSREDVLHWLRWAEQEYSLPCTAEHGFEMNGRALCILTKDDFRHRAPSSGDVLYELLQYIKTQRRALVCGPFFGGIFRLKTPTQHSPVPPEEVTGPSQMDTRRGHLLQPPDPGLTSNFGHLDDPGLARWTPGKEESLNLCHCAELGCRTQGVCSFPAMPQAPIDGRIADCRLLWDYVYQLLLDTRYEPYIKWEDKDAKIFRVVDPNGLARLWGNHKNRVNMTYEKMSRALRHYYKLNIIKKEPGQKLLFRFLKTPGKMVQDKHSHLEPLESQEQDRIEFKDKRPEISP
In short: as §1

ELF5 = target: T11, ELF5 (Homo sapiens, UniProt Q9UKW6-2 1-255); conditions: protein: recombinant; tags: N-terminal GST; dsDNA, one strand shown
T11 sequence: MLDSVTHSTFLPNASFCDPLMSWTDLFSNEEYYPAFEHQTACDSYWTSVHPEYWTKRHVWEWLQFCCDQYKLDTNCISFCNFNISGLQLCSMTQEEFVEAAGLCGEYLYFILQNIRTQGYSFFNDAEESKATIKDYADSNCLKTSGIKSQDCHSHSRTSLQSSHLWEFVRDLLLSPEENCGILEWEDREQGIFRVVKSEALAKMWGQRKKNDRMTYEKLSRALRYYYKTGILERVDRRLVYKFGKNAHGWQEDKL
In short: as §1

ETV3 = target: T12, ETV3 (Homo sapiens, UniProt P41162-2 1-143); conditions: protein: recombinant; tags: N-terminal GST; dsDNA, one strand shown
T12 sequence: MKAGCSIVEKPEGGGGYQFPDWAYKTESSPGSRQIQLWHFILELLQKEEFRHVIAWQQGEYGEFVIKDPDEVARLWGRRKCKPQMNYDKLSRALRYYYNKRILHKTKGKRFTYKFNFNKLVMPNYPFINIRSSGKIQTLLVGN
In short: as §1

ETV6 = ETV6 (Homo sapiens, UniProt P41212 1-452); conditions: protein: recombinant; tags: N-terminal GST; dsDNA, one strand shown
Chain of ETV6 (P41212 whole entry): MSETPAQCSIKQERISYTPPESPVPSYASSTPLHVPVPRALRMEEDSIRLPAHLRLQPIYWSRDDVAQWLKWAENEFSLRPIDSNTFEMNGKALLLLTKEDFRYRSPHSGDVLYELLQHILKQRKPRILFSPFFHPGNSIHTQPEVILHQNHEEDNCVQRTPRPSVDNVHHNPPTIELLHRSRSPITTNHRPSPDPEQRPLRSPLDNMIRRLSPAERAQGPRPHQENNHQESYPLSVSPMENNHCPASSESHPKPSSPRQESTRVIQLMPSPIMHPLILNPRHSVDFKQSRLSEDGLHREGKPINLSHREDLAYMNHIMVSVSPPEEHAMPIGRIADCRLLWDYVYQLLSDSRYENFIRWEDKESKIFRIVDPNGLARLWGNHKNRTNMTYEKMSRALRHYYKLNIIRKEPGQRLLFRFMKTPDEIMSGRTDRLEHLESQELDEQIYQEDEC
In short: as §1

AACTCG
binding signal (FEV): 1.32 fold enrichment (6-mer frequency, TF over GST control)
binding signal (ETV5): 1.29 fold enrichment (6-mer frequency, TF over GST control)
binding signal (HSF1): 1.4 fold enrichment (6-mer frequency, TF over GST control)
binding signal (SPIC): 1.58 fold enrichment (6-mer frequency, TF over GST control)
binding signal (ELF4): 1.37 fold enrichment (6-mer frequency, TF over GST control)
binding signal (ELK4): 1.29 fold enrichment (6-mer frequency, TF over GST control)
binding signal (ETV2): 1.37 fold enrichment (6-mer frequency, TF over GST control)
binding signal (ELF3): 1.29 fold enrichment (6-mer frequency, TF over GST control)
binding signal (CRX): 1.3 fold enrichment (6-mer frequency, TF over GST control)
binding signal (ETV1): 1.3 fold enrichment (6-mer frequency, TF over GST control)
binding signal (ERF): 1.44 fold enrichment (6-mer frequency, TF over GST control)
binding signal (ETV3L): 1.43 fold enrichment (6-mer frequency, TF over GST control)
binding signal (ETS2): 1.31 fold enrichment (6-mer frequency, TF over GST control)
binding signal (SPDEF): 1.31 fold enrichment (6-mer frequency, TF over GST control)
binding signal (ETV7): 1.33 fold enrichment (6-mer frequency, TF over GST control)
binding signal (ELF5): 1.35 fold enrichment (6-mer frequency, TF over GST control)
binding signal (ETV3): 1.4 fold enrichment (6-mer frequency, TF over GST control)
binding signal (ETV6): 1.33 fold enrichment (6-mer frequency, TF over GST control)

— paper PMC7862700, “An all-to-all approach to the identification of sequence-specific readers for epigenetic DNA modifications on cytosine”
